Reference: PubChem BioAssay (NCATS)
Values joined by “and” are separate entries in the source; they are usually repeats but may differ in a detail not shown here. Equal entries are not always repeated. Inconclusive results are not listed. Where a call stands in place of a potency, no number is given. Active and inactive are the calls of the source. Unless noted, the call rests on the fitted dose curve.

Legend:
[1] = biological target: Bile acid receptor (Homo sapiens) (UniProt Q96RI1); experiment: qHTS assay for small molecule antagonists of farnesoid X receptor signaling (AID 588526)
Chain of Bile acid receptor (Homo sapiens) (Q96RI1 whole entry, looked up): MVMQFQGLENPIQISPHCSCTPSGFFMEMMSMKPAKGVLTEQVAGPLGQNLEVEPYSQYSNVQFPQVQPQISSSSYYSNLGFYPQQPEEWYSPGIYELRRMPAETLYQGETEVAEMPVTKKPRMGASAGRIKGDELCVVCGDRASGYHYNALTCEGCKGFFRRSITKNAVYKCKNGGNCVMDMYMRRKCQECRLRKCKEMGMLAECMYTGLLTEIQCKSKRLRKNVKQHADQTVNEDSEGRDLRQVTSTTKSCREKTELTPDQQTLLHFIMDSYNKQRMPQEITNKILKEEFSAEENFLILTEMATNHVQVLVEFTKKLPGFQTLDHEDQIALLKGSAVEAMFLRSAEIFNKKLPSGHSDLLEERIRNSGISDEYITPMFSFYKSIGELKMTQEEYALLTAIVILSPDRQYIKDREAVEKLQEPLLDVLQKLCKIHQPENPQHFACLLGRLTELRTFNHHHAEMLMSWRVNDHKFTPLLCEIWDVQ
Procedure, shortened: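 Beta-lactamase reporter antagonist mode: HEK293T FXR-UAS-bla cells, titrated compound, CDCA stimulation, 16 h 37 C, CCF4 dye 2 h RT. Data normalized to CDCA 50 uM and DMSO; Hill-fit IC50.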

[2] = biological target: Bile acid receptor (Homo sapiens) (UniProt Q96RI1); experiment: qHTS assay for small molecule agonists of farnesoid X receptor signaling (AID 588527); details: HEK293T FXR-UAS-bla, beta-lactamase ratio, 16 h; activation: stronger effect = higher value; further: series mostly up to about 77 µM
Procedure, shortened: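 Read-out: beta-lactamase reporter fluorescence with CCF4 substrate in GeneBLAzer FXR-UAS-bla HEK293T cells, after 16 h compound exposure at 37 C. Response scaled between DMSO basal (0%) and chenodeoxycholic acid at 100 uM (100%).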

[3] = biological target: Glucocorticoid receptor (Homo sapiens) (UniProt P04150); experiment: qHTS assay for small molecule antagonists of glucocorticoid receptor signaling (AID 588533; active means well fitted inhibition curve with a large enough effect in the signal ratio, with a control signal flat, not every such curve was filed as active; the % refers to the signal ratio;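 further: cells stimulated with 2 nM dexamethasone as agonist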)
Chain of Glucocorticoid receptor (Homo sapiens) (P04150 whole entry, looked up): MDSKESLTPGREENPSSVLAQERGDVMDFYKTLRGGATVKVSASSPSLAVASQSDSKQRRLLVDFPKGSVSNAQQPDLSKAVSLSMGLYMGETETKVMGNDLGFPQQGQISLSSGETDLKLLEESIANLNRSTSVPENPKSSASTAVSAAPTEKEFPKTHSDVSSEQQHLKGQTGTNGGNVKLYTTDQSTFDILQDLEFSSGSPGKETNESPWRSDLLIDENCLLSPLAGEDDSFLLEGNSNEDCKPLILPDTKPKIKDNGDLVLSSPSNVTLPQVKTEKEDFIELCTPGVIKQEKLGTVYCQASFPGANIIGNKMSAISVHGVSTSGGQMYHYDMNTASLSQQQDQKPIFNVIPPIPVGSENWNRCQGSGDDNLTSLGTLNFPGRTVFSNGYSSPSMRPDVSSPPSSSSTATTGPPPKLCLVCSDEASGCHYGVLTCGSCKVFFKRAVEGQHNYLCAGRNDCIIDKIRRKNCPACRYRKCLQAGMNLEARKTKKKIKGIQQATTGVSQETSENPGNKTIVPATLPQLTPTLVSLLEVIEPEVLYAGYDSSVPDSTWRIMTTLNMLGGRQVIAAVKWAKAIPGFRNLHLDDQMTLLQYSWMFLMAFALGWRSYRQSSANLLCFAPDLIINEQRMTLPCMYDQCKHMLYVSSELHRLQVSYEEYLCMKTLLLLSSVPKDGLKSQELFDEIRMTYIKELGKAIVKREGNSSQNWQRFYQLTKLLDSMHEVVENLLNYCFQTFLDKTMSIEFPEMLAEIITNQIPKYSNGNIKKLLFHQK
Procedure, shortened: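 Antagonist-mode qHTS: compound titrations added to GRE-bla HeLa cells, then dexamethasone 2 nM final; 18 h, 37 C. CCF4 FRET fluorescence normalized to dexamethasone and DMSO; IC50 from Hill fit.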

[4] = qHTS assay for small molecule antagonists of peroxisome proliferator-activated receptor delta signaling (AID 588535; active means well fitted inhibition curve with a large enough effect in the signal ratio, with a control signal flat, not every such curve was filed as active; the % refers to the signal ratio;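 on max response: cells co-treated with a PPAR-delta agonist as stimulator during compound exposure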); details: HEK293T PPARd-UAS-bla, beta-lactamase FRET ratio, 18 h; 460 nm channel
Procedure, shortened: (§1)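 HEK293T PPAR-delta-UAS-bla cells, 4000/well, 2% charcoal/dextran FBS; 5 h 37 C; cpd titration; 18 h 37 C; CCF4 2 h RT; FI 460/530 nm; Hill fit → IC50, efficacy.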

[5] = biological target: Peroxisome proliferator-activated receptor delta (Homo sapiens) (UniProt Q03181); experiment: as above
Chain of Peroxisome proliferator-activated receptor delta (Homo sapiens) (Q03181 whole entry, looked up): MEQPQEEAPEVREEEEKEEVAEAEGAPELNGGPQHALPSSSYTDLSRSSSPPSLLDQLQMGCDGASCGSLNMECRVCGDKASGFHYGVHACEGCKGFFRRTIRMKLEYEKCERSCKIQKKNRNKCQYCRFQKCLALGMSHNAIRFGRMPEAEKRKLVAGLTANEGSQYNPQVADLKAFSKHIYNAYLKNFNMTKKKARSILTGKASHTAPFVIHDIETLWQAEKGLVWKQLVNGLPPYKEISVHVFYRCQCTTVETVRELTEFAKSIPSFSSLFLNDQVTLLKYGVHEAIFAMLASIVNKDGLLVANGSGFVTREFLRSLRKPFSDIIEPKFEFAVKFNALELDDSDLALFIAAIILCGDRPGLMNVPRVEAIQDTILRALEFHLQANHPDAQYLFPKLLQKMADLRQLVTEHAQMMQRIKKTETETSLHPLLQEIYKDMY
Procedure, shortened: as §1

[6] = biological target: Peroxisome proliferator-activated receptor gamma (Homo sapiens) (UniProt P37231); experiment: qHTS assay for small molecule antagonists of peroxisome proliferator-activated receptor gamma signaling (AID 588537; active means well fitted inhibition curve with a large enough effect in the signal ratio, with a control signal flat, not every such curve was filed as active; the % refers to the signal ratio;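 further: reporter cells co-stimulated with 50 nM rosiglitazone agonist during compound treatment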)
Chain of Peroxisome proliferator-activated receptor gamma (Homo sapiens) (P37231 whole entry, looked up): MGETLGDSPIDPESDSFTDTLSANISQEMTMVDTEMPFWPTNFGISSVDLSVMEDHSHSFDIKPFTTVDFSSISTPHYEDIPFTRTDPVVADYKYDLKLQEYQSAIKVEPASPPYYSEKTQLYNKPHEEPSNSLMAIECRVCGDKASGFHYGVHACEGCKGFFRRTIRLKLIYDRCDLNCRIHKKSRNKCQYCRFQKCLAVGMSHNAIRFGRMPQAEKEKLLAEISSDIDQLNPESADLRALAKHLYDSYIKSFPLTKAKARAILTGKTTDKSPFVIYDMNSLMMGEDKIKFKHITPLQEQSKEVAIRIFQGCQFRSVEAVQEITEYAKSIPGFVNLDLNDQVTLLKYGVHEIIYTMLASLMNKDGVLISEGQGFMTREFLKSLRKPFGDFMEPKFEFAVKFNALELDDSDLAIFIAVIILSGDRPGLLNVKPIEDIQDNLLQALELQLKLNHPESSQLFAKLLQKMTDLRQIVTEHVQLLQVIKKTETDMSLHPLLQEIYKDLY
Procedure, shortened: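 Antagonist mode, beta-lactamase reporter in HEK293; charcoal/dextran FBS 1%; 3000 cells/well, 37 C 6-6.5 h; cpd titration + rosiglitazone 50 nM final, 16 h 37 C; CCF4, 2 h RT; 460/530 nm; Hill fit → IC50, efficacy.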

[7] = biological target: Retinoic acid receptor RXR-alpha (Homo sapiens) (UniProt P19793); experiment: qHTS assay for small molecule agonists of retinoid X receptor alpha signaling (AID 588544); further: potency means the concentration at half of the fitted maximal effect
Chain of Retinoic acid receptor RXR-alpha (Homo sapiens) (P19793 whole entry, looked up): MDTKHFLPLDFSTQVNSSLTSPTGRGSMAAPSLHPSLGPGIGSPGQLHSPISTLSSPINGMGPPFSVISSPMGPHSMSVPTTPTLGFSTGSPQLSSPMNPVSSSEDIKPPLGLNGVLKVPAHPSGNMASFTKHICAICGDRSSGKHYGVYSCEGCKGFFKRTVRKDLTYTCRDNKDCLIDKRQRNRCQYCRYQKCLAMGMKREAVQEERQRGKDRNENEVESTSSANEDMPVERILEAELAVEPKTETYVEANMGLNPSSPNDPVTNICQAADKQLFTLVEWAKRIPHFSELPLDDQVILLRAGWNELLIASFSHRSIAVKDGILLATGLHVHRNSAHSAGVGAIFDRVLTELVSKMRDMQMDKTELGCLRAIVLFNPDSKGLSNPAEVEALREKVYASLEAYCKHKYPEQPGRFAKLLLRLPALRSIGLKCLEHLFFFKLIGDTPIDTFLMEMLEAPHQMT

[8] = biological target: Thyroid hormone receptor beta (Homo sapiens) (UniProt P10828); experiment: qHTS assay for small molecule antagonists of thyroid hormone receptor beta signaling (AID 588547; active means well fitted inhibition curve with a large enough effect in the signal ratio, with a control signal flat, not every such curve was filed as active; the % refers to the signal ratio;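 further: cells stimulated with 0.4 nM T3 agonist during compound exposure; series mostly up to about 77 µM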); details: TR-UAS-bla HEK293, beta-lactamase ratio, antagonist mode, 18 h
Chain of Thyroid hormone receptor beta (Homo sapiens) (P10828 whole entry, looked up): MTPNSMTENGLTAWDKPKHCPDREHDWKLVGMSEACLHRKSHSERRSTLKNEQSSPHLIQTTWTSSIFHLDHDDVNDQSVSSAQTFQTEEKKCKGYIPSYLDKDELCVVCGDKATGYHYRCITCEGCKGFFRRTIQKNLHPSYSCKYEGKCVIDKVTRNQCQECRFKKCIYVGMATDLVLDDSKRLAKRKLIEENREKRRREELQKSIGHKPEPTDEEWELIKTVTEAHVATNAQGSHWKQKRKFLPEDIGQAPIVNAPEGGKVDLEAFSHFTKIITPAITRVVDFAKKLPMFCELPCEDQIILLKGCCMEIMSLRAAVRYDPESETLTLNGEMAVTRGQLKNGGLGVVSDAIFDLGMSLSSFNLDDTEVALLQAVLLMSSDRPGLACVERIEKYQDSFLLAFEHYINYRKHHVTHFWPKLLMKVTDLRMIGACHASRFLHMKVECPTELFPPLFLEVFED
Procedure, shortened: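 Inhibition of T3-driven (0.4nM final) beta-lactamase reporter activity was measured over 0.59 nM to 92 uM compound after 18 h at 37 C. The cells were GripTite HEK293 TR-UAS-bla in charcoal/dextran-stripped serum, with CCF4 ratio read-out and IC50 from Hill fits.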

[9] = biological target: Nuclear receptor subfamily 1 group I member 2 (Rattus norvegicus) (UniProt Q9R1A7); experiment: qHTS assay for small molecule activators of the rat pregnane X receptor (rPXR) signaling pathway (AID 651751; call rule not given here); details: rPXR reporter cells, luciferase (One-Glo), 24 h
Chain of Nuclear receptor subfamily 1 group I member 2 (Rattus norvegicus) (Q9R1A7 whole entry, looked up): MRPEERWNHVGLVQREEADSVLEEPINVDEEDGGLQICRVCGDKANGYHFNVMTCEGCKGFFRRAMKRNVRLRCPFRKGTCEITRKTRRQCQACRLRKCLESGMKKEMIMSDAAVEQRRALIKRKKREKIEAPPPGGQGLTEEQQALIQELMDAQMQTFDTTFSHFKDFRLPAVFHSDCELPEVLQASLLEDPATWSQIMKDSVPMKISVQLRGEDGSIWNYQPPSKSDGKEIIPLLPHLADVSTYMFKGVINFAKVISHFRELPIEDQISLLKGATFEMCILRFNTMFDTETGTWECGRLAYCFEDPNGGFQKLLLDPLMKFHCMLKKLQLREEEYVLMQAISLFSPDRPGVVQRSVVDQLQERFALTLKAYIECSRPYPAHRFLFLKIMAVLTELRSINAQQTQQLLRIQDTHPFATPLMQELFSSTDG

[10] = biological target: Androgen receptor (Homo sapiens) (UniProt P10275); experiment: qHTS assay for small molecule agonists of androgen receptor signaling (AID 588515; active means well fitted curve in the direction sought with a large enough effect in the signal ratio, with a control signal flat; the % refers to the signal ratio); details: AR-UAS-bla HEK293, beta-lactamase ratio, agonist 16 h; stronger effect = higher value
Chain of Androgen receptor (Homo sapiens) (P10275 whole entry, looked up): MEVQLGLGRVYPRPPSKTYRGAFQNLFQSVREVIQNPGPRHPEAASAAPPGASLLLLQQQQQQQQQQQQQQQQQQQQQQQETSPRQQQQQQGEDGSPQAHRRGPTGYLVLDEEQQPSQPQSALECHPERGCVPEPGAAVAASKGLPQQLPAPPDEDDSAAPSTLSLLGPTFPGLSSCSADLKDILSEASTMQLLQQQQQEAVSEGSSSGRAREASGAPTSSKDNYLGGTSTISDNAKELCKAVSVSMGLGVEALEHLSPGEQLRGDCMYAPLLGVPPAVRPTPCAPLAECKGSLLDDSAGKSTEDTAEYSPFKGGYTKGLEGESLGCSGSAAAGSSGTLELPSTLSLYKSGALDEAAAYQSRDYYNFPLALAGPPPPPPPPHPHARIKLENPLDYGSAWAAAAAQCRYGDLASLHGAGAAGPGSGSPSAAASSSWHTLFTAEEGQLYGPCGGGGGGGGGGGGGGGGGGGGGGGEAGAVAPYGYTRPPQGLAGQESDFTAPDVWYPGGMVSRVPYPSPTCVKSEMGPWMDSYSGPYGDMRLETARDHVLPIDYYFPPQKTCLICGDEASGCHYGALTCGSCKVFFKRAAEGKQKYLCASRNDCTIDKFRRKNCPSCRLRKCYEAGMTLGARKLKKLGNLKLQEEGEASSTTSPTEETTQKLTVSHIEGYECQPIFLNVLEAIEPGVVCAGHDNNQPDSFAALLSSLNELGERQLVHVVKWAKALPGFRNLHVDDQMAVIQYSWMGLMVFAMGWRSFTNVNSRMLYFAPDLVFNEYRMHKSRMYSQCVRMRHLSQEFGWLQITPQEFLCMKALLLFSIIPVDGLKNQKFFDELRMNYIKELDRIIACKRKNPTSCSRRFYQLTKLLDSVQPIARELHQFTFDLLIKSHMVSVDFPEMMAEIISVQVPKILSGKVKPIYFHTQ
Procedure, shortened: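 EC50 and efficacy came from Hill fits of titrations (up to 92 uM) normalized to 30 nM R1881 as 100% and DMSO as 0%. Compound exposure was 16 h at 37 C on AR-UAS-bla HEK293 cells, with a 405/460/530 nm CCF4 fluorescence read.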

[11] = qHTS assay for small molecule agonists of the antioxidant response element (ARE) signaling pathway (AID 651741; active means well fitted activation curve with a large enough effect in the signal ratio; the % refers to the signal ratio; further: potency means the concentration at half of the fitted maximal effect)
Procedure, shortened: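 Quantitative HTS in HepG2 cells stably expressing an ARE-beta-lactamase reporter; 16 h compound exposure at 37 C, followed by 2 h room-temperature incubation with LiveBLAzer B/G FRET substrate and fluorescence measurement.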

[12] = biological target: Androgen receptor (Homo sapiens) (UniProt P10275); experiment: qHTS assay for small molecule antagonists of androgen receptor signaling (AID 588516; active means well fitted curve in the direction sought with a large enough effect in the signal ratio, with a control signal flat, not every such curve was filed as active; the % refers to the signal ratio)
Procedure, shortened: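 Cells were plated and incubated 5 h, compounds added in titration, then R1881 (10 nM final) as agonist. After 16 h at 37 C, CCF4 substrate was loaded for 2 h at room temperature and fluorescence measured.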

[13] = qHTS assay for small molecule activators of the human pregnane X receptor (PXR) signaling pathway (AID 720659; call rule not given here)

| SMILES | Potency [1] | activation [2] | Potency [3] | max response [4] | Potency [5] | Potency [6] | Potency [7] | activity change % (negative = inhibition) [8] | max response [9] | activation [10] | Potency [11] | Potency [12] | outcome [13] |
| --- | --- | --- | --- | --- | --- | --- | --- | --- | --- | --- | --- | --- | --- |
| CCNc1nc(NC(C)(C)C)nc(SC)n1 | inactive | 4.27% (inactive) | inactive | 44.7% | inactive | inactive | inactive | 6.54% (inactive) | 2.02% (inactive) |  |  |  |  |
| CCOP(=S)(OCC)Oc1ncn(-c2ccccc2)n1 | inactive | 2.14% (inactive) |  | 1.15% | inactive |  | inactive | 4.61% (inactive) |  | 5.78% (inactive) | inactive |  |  |
| CCOP(=S)(S)OCC | inactive | 1.65% (inactive) | inactive | 11% | inactive | inactive | inactive | 8.37% (inactive) | 1.97% (inactive) | 24.9% (inactive) | inactive | inactive | inactive |
| O=[As](O)(O)O | inactive | -0.515% (inactive) | inactive | 6.63% | inactive |  | inactive | -13.2% (inactive) | -1.48% (inactive) | -0.986% (inactive) |  |  | inactive |
| O=S(=O)(c1ccc(O)cc1)c1ccc(O)cc1 | inactive | -2.06% (inactive) |  | 45.2% | inactive | inactive | inactive | 5% (inactive) | -2.78% (inactive) |  |  |  | inactive |
| NS(=O)(=O)C(F)(F)C(F)(F)C(F)(F)C(F)(F)C(F)(F)C(F)(F)C(F)(F)C(F)(F)F | inactive | 4.62% (inactive) | inactive | 101% | inactive |  |  |  | -9.61% (inactive) |  | 68.6 µM (active) |  |  |
| c1cc2c3c(cccc3c1)CC2 |  |  | inactive | -25.4% | inactive | inactive | inactive | 3.51% (inactive) | 0.0529% (inactive) | 5.35% (inactive) | inactive | inactive | inactive |
| C/C(=N\NC(=O)Nc1cc(F)cc(F)c1)c1ncccc1C(=O)O | inactive | -2.37% (inactive) and 0.898% (inactive) | inactive |  |  |  | inactive |  | -0.995% (inactive) and 1.1% (inactive) |  | inactive |  |  |
| CCOP(=S)(OCC)SCC(=O)NC(C)C |  | 0.181% (inactive) | inactive |  |  | inactive | inactive |  |  |  | inactive | inactive |  |
| CCOP(=O)(OCC)SCSC(C)(C)C | inactive |  | inactive | 5.82% | inactive |  | inactive | -1.18% (inactive) | 1.41% (inactive) | 3.02% (inactive) | inactive |  | inactive |
| CCOP(=O)(SC(C)CC)SC(C)CC (stereo unspecified) | inactive | -3.29% (inactive) | inactive | -10.9% | inactive | inactive | inactive | -3.53% (inactive) | 4.1% (inactive) | 7.1% (inactive) | inactive |  | inactive |
| CCOC1Oc2ccc(OS(C)(=O)=O)cc2C1(C)C (stereo unspecified) |  |  |  | -8.85% | inactive | inactive | inactive |  | 11.5% (inactive) | -8.07% (inactive) |  | inactive |  |
| C=CC(=O)NCO | inactive |  |  | 1.4% | inactive | inactive |  |  | 3.28% (inactive) and -7.26% (inactive) | -1.79% (inactive) and 14.2% (inactive) | 501 µM (active) | inactive | inactive |
| CCCCN(CC)C(=O)SCCC | inactive |  | inactive | 5.34% | inactive | inactive | inactive | 1.78% (inactive) | 4.32% (inactive) | 8.69% (inactive) |  |  | inactive |
| Nc1ccc([N+](=O)[O-])cc1Cl | inactive | -2.5% (inactive) | inactive | -22.4% | inactive |  | inactive | -8.47% (inactive) | 2.06% (inactive) | -9.37% (inactive) | inactive |  | inactive |
| CC1CCCCC1NC(=O)Nc1ccccc1 (stereo unspecified) | inactive | 2% (inactive) | inactive | 3.43% | inactive | inactive |  |  |  |  | 34.4 µM (active) |  |  |

| SMILES | Potency [1] | activation [2] | Potency [3] | max response [4] | Potency [5] | Potency [6] | Potency [7] | activity change % (negative = inhibition) [8] | max response [9] | activation [10] | Potency [11] | Potency [12] | outcome [13] |
| --- | --- | --- | --- | --- | --- | --- | --- | --- | --- | --- | --- | --- | --- |
| C=CCC1=C(C)[C@@H](OC(=O)[C@@H]2[C@@H](C=C(C)C)C2(C)C)CC1=O | inactive | 1.33% (inactive) | inactive |  |  |  | inactive |  |  |  | 61.1 µM (active) |  |  |
| CC(C)(C)N(NC(=O)c1ccc(Cl)cc1)C(=O)c1ccccc1 | inactive | 5.56% (inactive) | inactive | -27.8% | inactive |  | inactive |  |  | 4.02% (inactive) | inactive |  |  |
| Cc1ccccc1C(=O)Nc1cccc(OC(C)C)c1 |  |  | inactive | 10.6% | inactive |  | inactive | 5.62% (inactive) |  | -11.5% (inactive) | inactive |  |  |
| CNC(=O)Oc1cccc2c1OC(C)(C)C2O (stereo unspecified) | inactive |  | inactive |  |  |  | inactive | 7.05% (inactive) | -0.827% (inactive) | 3.8% (inactive) | 54.5 µM (active) |  | inactive |
| CCOc1ccc(C(C)(C)COCc2cccc(Oc3ccccc3)c2)cc1 | inactive | 4.53% (inactive) | inactive | -0.606% | inactive | inactive |  |  |  |  | inactive |  |  |
| FC(F)(F)c1ccc(OCCCOc2c(Cl)cc(OCC=C(Cl)Cl)cc2Cl)nc1 | inactive | -2.38% (inactive) |  | -4.25% | inactive |  | inactive | 2.93% (inactive) | 1.93% (inactive) | -16.8% (inactive) | 54.5 µM (active) | inactive | inactive |
| O=C1NCCN1Cc1ccc(Cl)nc1 |  |  | inactive | -14.3% | inactive |  | inactive |  | 1.46% (inactive) | 5.64% (inactive) | inactive |  | inactive |
| C=CC1(C)OC(=O)N(c2cc(Cl)cc(Cl)c2)C1=O (stereo unspecified) | inactive | -2.77% (inactive) | inactive | -9.9% | inactive | inactive |  |  | -0.0091% (inactive) |  |  |  |  |
| O=c1[nH]c2ccccc2c(=O)o1 | inactive | 0.0754% (inactive) |  | 29.4% | inactive |  | inactive | -10.7% (inactive) | -5.81% (inactive) |  | inactive |  | inactive |
| CCOc1nc(NC)nc(NC(=O)NS(=O)(=O)c2ccccc2C(=O)OC)n1 | inactive | -2.84% (inactive) | inactive | 16.6% | inactive | inactive |  |  | 1.05% (inactive) | -6.67% (inactive) |  |  |  |
| CC(Oc1cc(Cl)c(Cl)cc1Cl)C(=O)O (stereo unspecified) | inactive | -3.32% (inactive) | inactive | 52.3% | inactive |  | inactive |  | 2.63% (inactive) |  |  |  | inactive |
| CCOP(=O)(OCC)SCSCC | inactive | -0.362% (inactive) | inactive | -57% | inactive |  | inactive | 4.37% (inactive) | -5.9% (inactive) | 6.75% (inactive) | inactive | inactive |  |
| C=CC(=O)OCCCCCC(C)C |  | 1.09% (inactive) |  | 38.5% | inactive |  | 31.6 µM (active) |  | 0.944% (inactive) | 3.1% (inactive) |  |  |  |
| O=[N+]([O-])c1ccc(Oc2ccc(C(F)(F)F)cc2[N+](=O)[O-])cc1 | inactive | -1.37% (inactive) | inactive |  |  |  |  | 5.9% (inactive) | 11.4% (inactive) |  | 48.6 µM (active) |  | inactive |
| COP(=S)(OC)Oc1nc(Cl)c(Cl)cc1Cl | inactive | 0.351% (inactive) | inactive |  |  |  |  |  | -1.85% (inactive) |  | 27.3 µM (active) |  | inactive |
